Compounds without any hit were thinned out: in the full panel of roughly 83,000, 20% have a hit.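 Plates (96-well) were seeded with cells, treated with compound at one concentration, and incubated for 48 hours before percent growth was determined.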 Activity calls are given as the source filed them. Rule for the calls: active = growth percent below 10; inactive = the rest.
How the values were obtained:
Test in all cases: NCI-60 one-dose screen, 48 h (100 = growth as untreated, 0 = no growth, -100 = all killed)
Details in all cases: 10 µM unless noted
NCI-H23 lung = test system: NCI-H23 lung
NCI-H322M lung = test system: NCI-H322M lung
HOP-62 NSCLC = test system: HOP-62 NSCLC
NCI-H460 lung = test system: NCI-H460 lung
HOP-92 NSCLC = test system: HOP-92 NSCLC
NCI-H522 lung = test system: NCI-H522 lung
A549/ATCC NSCLC = test system: A549/ATCC NSCLC
786-0 renal = test system: 786-0 renal
COLO 205 colon = test system: COLO 205 colon

Measured: growth

COc1ccc(NC2=C(Br)C(=O)C(C)=C(C)C2=O)cc1OC
active: HOP-92 NSCLC -60.8%
inactive: NCI-H23 lung 89.8% | NCI-H322M lung 106% | HOP-62 NSCLC 104% | NCI-H460 lung 101% | NCI-H522 lung 89.6% | A549/ATCC NSCLC 98.7% | 786-0 renal 106% | COLO 205 colon 125%

O=C(/C=C/c1cccc(Br)c1)c1cccc(OCCCCOc2cccc(C(=O)/C=C/c3cccc(Br)c3)c2)c1
inactive: NCI-H23 lung 98% | NCI-H322M lung 103% | HOP-62 NSCLC 107% | NCI-H460 lung 100% | HOP-92 NSCLC 115% | NCI-H522 lung 98.1% | A549/ATCC NSCLC 98.8% | 786-0 renal 106% | COLO 205 colon 115%

CCOC(=O)c1c(NCC(=O)Nc2cccc([N+](=O)[O-])c2)sc(C(C)=O)c1C
active: NCI-H23 lung -40.7% | NCI-H460 lung -29% | HOP-92 NSCLC -24.7% | NCI-H522 lung -32% | A549/ATCC NSCLC -13.5% | 786-0 renal -15% | COLO 205 colon -42.9%
inactive: NCI-H322M lung 95%

Cn1ncc2c(C(=O)c3ccc(F)cc3)nc(C(C)(C)C)nc21
inactive: NCI-H23 lung 95.8% | NCI-H322M lung 97.8% | NCI-H460 lung 101% | HOP-92 NSCLC 56.4% | NCI-H522 lung 91.8% | A549/ATCC NSCLC 91.9% | 786-0 renal 101% | COLO 205 colon 108%

CCCc1[nH]c(-c2cc(N)ccc2Cl)c2c1C(=O)CCCC2
inactive: NCI-H23 lung 93.3% | NCI-H322M lung 89.1% | HOP-62 NSCLC 94.5% | NCI-H460 lung 102% | HOP-92 NSCLC 81.6% | A549/ATCC NSCLC 91.9% | 786-0 renal 91% | COLO 205 colon 121%

NC1=NC2(CCCC2)N(c2ccc(S(=O)(=O)Nc3nccs3)cc2)C(N)=N1
inactive: NCI-H23 lung 101% | NCI-H322M lung 103% | NCI-H460 lung 102% | HOP-92 NSCLC 113% | NCI-H522 lung 102% | A549/ATCC NSCLC 104% | 786-0 renal 105% | COLO 205 colon 113%

COC(=O)c1cccc(NC2=CC(=O)C(C)=C(C)C2=O)c1
inactive: NCI-H23 lung 63.9% | NCI-H322M lung 104% | HOP-62 NSCLC 97.4% | NCI-H460 lung 104% | HOP-92 NSCLC 123% | NCI-H522 lung 93.6% | A549/ATCC NSCLC 109% | 786-0 renal 101% | COLO 205 colon 114%

COc1cc(/C=C2/C(=O)Nc3ccc(Cl)cc32)ccc1OCc1ccc(Cl)cc1
inactive: NCI-H23 lung 81.2% | NCI-H322M lung 89.3% | NCI-H460 lung 70.5% | HOP-92 NSCLC 88.3% | NCI-H522 lung 87.9% | A549/ATCC NSCLC 84.9% | 786-0 renal 100% | COLO 205 colon 93.4%

COc1ccc(OC)c(CCn2cncc2-c2c[nH]c3ccc(Cl)cc23)c1
active: NCI-H522 lung 3.34%
inactive: NCI-H23 lung 38.1% | NCI-H322M lung 88.4% | HOP-62 NSCLC 49.5% | NCI-H460 lung 46.1% | HOP-92 NSCLC 20.8% | A549/ATCC NSCLC 33.3% | 786-0 renal 69.7% | COLO 205 colon 29.8%

C#CCOc1ccc(-c2csc(NC(=O)C=C)n2)cc1NS(=O)(=O)c1cccc2c(N(C)C)cccc12
active: HOP-92 NSCLC 0.234% | 786-0 renal 8.71%
inactive: NCI-H23 lung 56.4% | NCI-H322M lung 87.6% | HOP-62 NSCLC 93.2% | NCI-H460 lung 81.2% | NCI-H522 lung 29.9% | A549/ATCC NSCLC 65.4% | COLO 205 colon 67.6%

COc1ccc(N2CCN(C3=C(Cl)C(=O)c4ncccc4C3=O)CC2)cc1
inactive: NCI-H23 lung 55.9% | NCI-H322M lung 97.2% | HOP-62 NSCLC 85.4% | NCI-H460 lung 52.7% | HOP-92 NSCLC 96.2% | A549/ATCC NSCLC 96% | 786-0 renal 107% | COLO 205 colon 30.5%

CC(C)[C@H]1c2[nH]c3ccccc3c2C[C@H]2C(=O)N(CCCCCCC(=O)NO)CC(=O)N12
inactive: NCI-H23 lung 87.6% | NCI-H322M lung 88.4% | HOP-62 NSCLC 85.7% | NCI-H460 lung 78.5% | HOP-92 NSCLC 74.9% | NCI-H522 lung 42.8% | A549/ATCC NSCLC 98.7% | 786-0 renal 97.3% | COLO 205 colon 83.8%

CN1CCN(CCNc2nc(-c3cccc(NS(=O)(=O)c4cccc5c(N(C)C)cccc45)c3)cs2)CC1
inactive: NCI-H23 lung 51.9% | NCI-H322M lung 85.8% | HOP-62 NSCLC 82% | NCI-H460 lung 70.7% | HOP-92 NSCLC 39.7% | NCI-H522 lung 69.4% | A549/ATCC NSCLC 69.6% | 786-0 renal 60.8% | COLO 205 colon 85.6%

Clc1ccc(CSc2nnc(-c3ccc(Cl)cc3)n2-c2ccccc2)cc1
inactive: NCI-H23 lung 79.8% | NCI-H322M lung 92.7% | HOP-62 NSCLC 92.4% | NCI-H460 lung 85.8% | HOP-92 NSCLC 89.5% | NCI-H522 lung 70.1% | A549/ATCC NSCLC 80.3% | 786-0 renal 59.7% | COLO 205 colon 122%

CC1=C(C)C(=O)C(Nc2ccc3c(c2)OCCO3)=C(Br)C1=O
inactive: NCI-H23 lung 85.2% | NCI-H322M lung 102% | HOP-62 NSCLC 97.6% | NCI-H460 lung 102% | HOP-92 NSCLC 68.2% | NCI-H522 lung 96.9% | A549/ATCC NSCLC 107% | 786-0 renal 105% | COLO 205 colon 126%

COc1cc(-c2nc(-c3ccccc3)[nH]c2-c2ccnc(NCCCNS(=O)(=O)c3ccc(C)cc3)n2)ccc1F
inactive: NCI-H23 lung 103% | NCI-H322M lung 93.1% | HOP-62 NSCLC 150% | NCI-H460 lung 91.9% | HOP-92 NSCLC 122% | NCI-H522 lung 80% | A549/ATCC NSCLC 74.2% | 786-0 renal 94.5% | COLO 205 colon 96%

COc1ccc(C(C)=C(c2ccc(OCCN3CCCCCC3)cc2)c2ccc(OCCN3CCCCCC3)cc2)cc1
active: NCI-H23 lung -40.3% | NCI-H322M lung -11.7% | HOP-62 NSCLC -52.4% | NCI-H460 lung -57.2% | HOP-92 NSCLC -8.87% | A549/ATCC NSCLC -35.9% | 786-0 renal -93.9% | COLO 205 colon -60.8%

O=C1CSC(c2cn(-c3ccccc3)nc2-c2ccc(Cl)cc2)N1c1ccccc1 (stereo not drawn)
inactive: NCI-H23 lung 96.9% | NCI-H322M lung 112% | NCI-H460 lung 111% | HOP-92 NSCLC 100% | NCI-H522 lung 95.7% | A549/ATCC NSCLC 98.1% | 786-0 renal 106% | COLO 205 colon 120%

C#Cc1nc(/C=C/C(=O)NO)cs1
active: NCI-H23 lung -86.7% | HOP-92 NSCLC -79.5% | NCI-H522 lung -60% | 786-0 renal -76.5%
inactive: NCI-H322M lung 82.5% | HOP-62 NSCLC 48.5% | NCI-H460 lung 63.4% | A549/ATCC NSCLC 69.6% | COLO 205 colon 79.8%

O=C1[C@@H]2Cc3c([nH]c4ccccc34)[C@@H](c3ccc(Cl)cc3)N2C(=O)CN1C1CCN(Cc2ccccc2)CC1
inactive: NCI-H23 lung 72.4% | NCI-H322M lung 87.2% | HOP-62 NSCLC 61% | NCI-H460 lung 20% | HOP-92 NSCLC 11.3% | NCI-H522 lung 20.7% | A549/ATCC NSCLC 38.6% | 786-0 renal 67% | COLO 205 colon 46.4%

O=C(CSc1nnc(-c2cccs2)n1-c1ccccc1)Nc1ccccc1
inactive: NCI-H23 lung 86% | NCI-H322M lung 84% | HOP-62 NSCLC 46.7% | NCI-H460 lung 81.8% | HOP-92 NSCLC 53.3% | NCI-H522 lung 57.7% | A549/ATCC NSCLC 87.7% | 786-0 renal 85.1% | COLO 205 colon 104%

CC1(C)CC[C@]2(C(=O)O)CC[C@]3(C)C(=CC[C@@H]4[C@@]5(C)CC[C@H](NOCCCN)C(C)(C)[C@@H]5CC[C@]43C)[C@@H]2C1
inactive: NCI-H23 lung 91.1% | NCI-H322M lung 94% | HOP-62 NSCLC 102% | NCI-H460 lung 73.3% | HOP-92 NSCLC 62.3% | NCI-H522 lung 97.2% | A549/ATCC NSCLC 77.9% | 786-0 renal 98.6% | COLO 205 colon 19.6%

N#Cc1c(-c2ccc(F)cc2)cc(-c2c[nH]c3ccccc23)nc1-c1c[nH]c2ccccc12
inactive: NCI-H23 lung 100% | NCI-H322M lung 106% | NCI-H460 lung 104% | HOP-92 NSCLC 93.4% | NCI-H522 lung 97% | A549/ATCC NSCLC 101% | 786-0 renal 99.5% | COLO 205 colon 113%

CNC(=O)c1cc(-n2ccc3cc(NC(=O)Nc4ccc(N5CCN(C)CC5)c(C(F)(F)F)c4)ccc32)ccn1
active: 786-0 renal -13.7%
inactive: NCI-H23 lung 88.6% | NCI-H322M lung 85.4% | HOP-62 NSCLC 75.6% | NCI-H460 lung 60% | HOP-92 NSCLC 71.1% | NCI-H522 lung 101% | A549/ATCC NSCLC 68.2% | COLO 205 colon 90.8%

CCN1CCN(c2ccc(NC(=O)Nc3ccc4c(ccn4-c4ccnc(C(=O)NC)c4)c3)cc2C(F)(F)F)CC1
inactive: NCI-H23 lung 81.8% | NCI-H322M lung 85.5% | HOP-62 NSCLC 79.1% | NCI-H460 lung 75.6% | HOP-92 NSCLC 84.7% | NCI-H522 lung 105% | A549/ATCC NSCLC 91.3% | 786-0 renal 10.3% | COLO 205 colon 97.9%

CC1=C(C)C(=O)C(Nc2cccc(C(=O)OC(C)(C)C)c2)=C(Cl)C1=O
inactive: NCI-H23 lung 92.4% | NCI-H322M lung 99.5% | NCI-H460 lung 99.8% | HOP-92 NSCLC 56.4% | NCI-H522 lung 81.7% | A549/ATCC NSCLC 90.4% | 786-0 renal 96.5% | COLO 205 colon 118%

Cc1ncn(-c2ccc(/C=N/Nc3ccnc4cc(Cl)ccc34)cc2)c1C
active: NCI-H460 lung -52.3% | HOP-92 NSCLC -28.2% | NCI-H522 lung -66.2% | A549/ATCC NSCLC 0.0933% | 786-0 renal -89.4% | COLO 205 colon -96.5%
inactive: NCI-H23 lung 54.1% | NCI-H322M lung 45.5% | HOP-62 NSCLC 102%
